The list shows a part of the results. Active and inactive are the calls of the source.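 The calls were made as follows, unless noted: active = mean inhibition of at least 40% at 20 µM; inactive = the rest.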
How the values were obtained:
[1] = Apaf-1 inhibitors, single-dose retest, confirmation, biochemical, fluorescence, DEVD-Rh110, 20 µM (AID 504614); settings: reconstituted apoptosome, caspase-3 DEVD-Rh110 fluorescence; at 20 µM; stronger effect = higher value;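 also: plate controls were DMSO wells for no effect and DEVD-CHO caspase inhibitor control wells for full effect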
[2] = Rh110 fluorescence interference by putative Apaf-1 inhibitors, confirmation, artefact control for Apaf-1 inhibitor project, biochemical, 20 µM (AID 504615;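 active = signal rise of 40% or more at 20 µM, treated as a fluorescence artifact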); settings: quenched caspase reaction, at 20 µM, stronger effect = higher value
[3] = target: Protein Mdm4 (Homo sapiens) + E3 ubiquitin-protein ligase Mdm2 (Homo sapiens) (UniProt O15151+Q00987); assay: retested Mdm2-MdmX interaction blockers, confirmation, cell-based, luminescence, single concentration, set 2 (AID 504601;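 active = mean inhibition of the luminescence signal across two replicates at or above 26 percent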); settings: SaOS-2 split-luciferase Mdm2/MdmX complementation, at 8 µM, stronger effect = higher value
[4] = target: Tumor necrosis factor receptor superfamily member 10B (Homo sapiens) (UniProt O14763); assay: caspase-8 TRAIL sensitization, hit retest, confirmation, cell-based, NB7+caspase-8, with/without TRAIL, luminescence panel (AID 651596; in the data active = activity above about 50%); settings: NB7 neuroblastoma + caspase-8, TRAIL sensitization, luminescence viability, with TRAIL, mean of runs, at 10 µM, stronger effect = higher value
[5] = as above; settings: NB7 neuroblastoma + caspase-8, without TRAIL, luminescence viability, without TRAIL, mean of runs, at 10 µM
[6] = HIF-2a reporter inhibitor retest, confirmation, luminescence, 786-0 RCC cells (AID 651580;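 active = mean inhibition across four replicates of at least 40 percent at the single tested concentration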); settings: HIF-2a luciferase reporter luminescence, overnight, at 18.8 µM, stronger effect = higher value
[7] = HIF-1a luciferase reporter signal reduction – MiaPaCa-2 cells, single concentration, counter-screen for HIF-2a inhibitor project, confirmation (AID 651589;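 active = mean inhibition of the reporter signal across four replicates at the single tested dose of 50% or more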); settings: MiaPaCa-2 HIF-1a luciferase reporter, desferoxamine, overnight; at 18.8 µM; stronger effect = higher value
[8] = inhibition of Brca1/Bard1 split-luciferase complementation, confirmation, counter-screen for Mdm2/MdmX interaction inhibitor project, luminescence, single concentration (AID 504668; call rule not given here); settings: Brca1/Bard1 bimolecular luciferase complementation counterscreen, at 8 µM, stronger effect = higher value
[9] = fluorescence interference of Apaf-1 inhibitor hits, dose response, artefact control for Apaf-1 inhibitor project (AID 588538; call rule not given here); settings: fluorescence interference counterscreen, Apaf-1 assay format

Chain of Protein Mdm4 (Homo sapiens) + E3 ubiquitin-protein ligase Mdm2 (Homo sapiens) (O15151 whole entry, looked up): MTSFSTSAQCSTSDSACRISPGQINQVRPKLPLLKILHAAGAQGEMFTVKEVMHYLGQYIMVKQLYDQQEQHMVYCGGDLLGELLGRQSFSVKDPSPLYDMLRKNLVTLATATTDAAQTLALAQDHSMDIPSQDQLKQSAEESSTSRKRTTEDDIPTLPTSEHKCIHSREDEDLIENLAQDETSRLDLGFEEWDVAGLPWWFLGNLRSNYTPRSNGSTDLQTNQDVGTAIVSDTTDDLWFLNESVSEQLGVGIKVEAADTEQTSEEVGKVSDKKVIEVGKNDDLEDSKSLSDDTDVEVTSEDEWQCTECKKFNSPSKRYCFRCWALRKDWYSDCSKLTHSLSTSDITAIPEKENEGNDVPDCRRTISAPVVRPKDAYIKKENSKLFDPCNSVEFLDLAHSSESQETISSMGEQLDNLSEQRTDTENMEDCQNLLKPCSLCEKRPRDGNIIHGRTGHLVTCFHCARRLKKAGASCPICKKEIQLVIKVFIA
Chain of Protein Mdm4 (Homo sapiens) + E3 ubiquitin-protein ligase Mdm2 (Homo sapiens) (Q00987 whole entry, looked up): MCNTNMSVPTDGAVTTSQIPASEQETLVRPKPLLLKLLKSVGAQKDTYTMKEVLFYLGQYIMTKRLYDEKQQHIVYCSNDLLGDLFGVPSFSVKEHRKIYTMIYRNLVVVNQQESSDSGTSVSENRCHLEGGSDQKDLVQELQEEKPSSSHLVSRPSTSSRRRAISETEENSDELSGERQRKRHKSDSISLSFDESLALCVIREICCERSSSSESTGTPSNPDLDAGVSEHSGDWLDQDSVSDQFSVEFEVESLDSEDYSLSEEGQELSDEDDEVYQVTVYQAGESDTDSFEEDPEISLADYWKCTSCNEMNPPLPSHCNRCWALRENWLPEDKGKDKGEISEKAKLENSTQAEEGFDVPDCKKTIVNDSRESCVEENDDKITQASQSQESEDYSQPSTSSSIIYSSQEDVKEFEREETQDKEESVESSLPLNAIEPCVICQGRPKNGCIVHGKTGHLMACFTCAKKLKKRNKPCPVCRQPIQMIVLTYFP
Chain of Tumor necrosis factor receptor superfamily member 10B (Homo sapiens) (O14763 whole entry, looked up): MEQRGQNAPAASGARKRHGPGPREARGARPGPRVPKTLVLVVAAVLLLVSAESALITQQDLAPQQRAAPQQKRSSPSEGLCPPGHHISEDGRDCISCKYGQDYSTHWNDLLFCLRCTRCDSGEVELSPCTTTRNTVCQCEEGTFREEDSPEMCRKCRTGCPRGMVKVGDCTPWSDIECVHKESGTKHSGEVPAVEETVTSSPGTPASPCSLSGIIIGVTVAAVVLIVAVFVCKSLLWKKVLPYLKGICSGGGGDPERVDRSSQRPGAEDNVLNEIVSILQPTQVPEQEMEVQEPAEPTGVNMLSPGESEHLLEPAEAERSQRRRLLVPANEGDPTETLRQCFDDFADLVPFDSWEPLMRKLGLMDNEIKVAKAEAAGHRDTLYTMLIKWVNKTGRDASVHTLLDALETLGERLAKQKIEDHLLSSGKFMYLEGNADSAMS

## Oc1ccc(N=Cc2c(O)ccc3ccccc23)cc1
[1]
  inhibition: 19.4% (inactive)
[2]
  activation (fluorescence interference): 0.51% (inactive)

## CCOC(=O)N1CCC(NC(=O)C(C)n2c3ccccc3c3cnn(C)c(=O)c32)CC1 (stereo not drawn)
[1]
  inhibition: 14% (inactive)
[2]
  activation (fluorescence interference): 17.6% (inactive)

## C#CCOCCOCCOCCNc1nc(N2CCN(C(=O)C([C@@H](C)O)n3cc([C@@H](N)CCCCN)nn3)CC2)nc(N2CCN(C(=O)[C@H](CCCCN)n3cc(CN)nn3)CC2)n1 (stereo partly drawn)
[1]
  inhibition: 1.31% (inactive)
[2]
  activation (fluorescence interference): -7.33% (inactive)

## O=C(CC(O)(C(F)(F)F)C(F)(F)F)Nc1ccc(Cl)c(Cl)c1
[3]
  inhibition: 103% (active)
[4]
  activity: 61.6%
[5]
  activity: 63.1%

## Cc1cc(N2CCCC2)ccc1NC(=O)COc1ccc(Cl)cc1
[1]
  inhibition: 28.9% (inactive)
[2]
  activation (fluorescence interference): 1.52% (inactive)

## CC1CCCCC1NC(=O)/C(C#N)=C/C=C/c1ccccc1[N+](=O)[O-] (stereo not drawn)
[3]
  inhibition: 103% (active)
[6]
  inhibition: 50.3% (active)
[7]
  inhibition: 106% (active)

## COc1ccc(-c2nc3cc(C)ccn3c2NC2CCCCC2)cc1SC1CCCCC1
[1]
  inhibition: 15.6% (inactive)
[2]
  activation (fluorescence interference): -1.22% (inactive)

## NC[C@H](Cc1ccccc1)NCCc1cc(C(F)(F)F)cc(C(F)(F)F)c1
[1]
  inhibition: 17.2% (inactive)
[2]
  activation (fluorescence interference): 11.5% (inactive)

## COCC(C)OC(=O)c1c(N)n(CCCN2CCOCC2)c2nc3ccccc3nc12 (stereo not drawn)
[1]
  inhibition: 12.4% (inactive)
[2]
  activation (fluorescence interference): 0.94% (inactive)

## C=CCn1c(N)c(C(=O)OCC(C)C)c2nc3ccccc3nc21
[1]
  inhibition: 19.4% (inactive)
[2]
  activation (fluorescence interference): 12% (inactive)

## CCCCCCCCCCOC(=O)Cn1c(COc2cccc(OC)c2)[n+](C)c2ccccc21
[1]
  inhibition: 74.8% (active)
[2]
  activation (fluorescence interference): 23% (inactive)
[8]
  inhibition: 31.2% (active)
[9]
  IC50: > 100 µM (inactive)

## CCOc1c(Br)cc(/C=C2\C(=O)N(CCC#N)N=C2C)cc1OC
[1]
  inhibition: 13.1% (inactive)
[2]
  activation (fluorescence interference): 1.73% (inactive)

## CC(C)CC[n+]1ccn(C2=C([O-])c3ccccc3C(=O)/C2=N\S(=O)(=O)c2ccccc2)c1
[1]
  inhibition: 62.6% (active)
[2]
  activation (fluorescence interference): 5.73% (inactive)
[9]
  IC50: > 100 µM (inactive)

## Cc1ccc2c(c1)C1CN(C)CCC1N2S(=O)(=O)c1ccc(Oc2ccc([N+](=O)[O-])cc2)cc1 (stereo not drawn)
[1]
  inhibition: 20.2% (inactive)
[2]
  activation (fluorescence interference): 1.73% (inactive)

## O=C(O)c1cc(Cl)c(Cl)cc1C(=O)Nc1cccc2ncccc12
[1]
  inhibition: 1.69% (inactive)
[2]
  activation (fluorescence interference): -4.02% (inactive)

## Cc1cc2oc3ccc(NCCC4CCCN4C)cc3c(=O)c2cc1C (stereo not drawn)
[1]
  inhibition: 10.1% (inactive)
[2]
  activation (fluorescence interference): 4.87% (inactive)

## O=C1NNC(c2ccccc2)=N/C1=C\c1ccc(Cl)cc1
[1]
  inhibition: 43.9% (active)
[2]
  activation (fluorescence interference): 7.08% (inactive)
[9]
  IC50: > 100 µM (inactive)

## CN(C)S(=O)(=O)c1ccc2oc(SCC(=O)Nc3ccccc3F)nc2c1
[1]
  inhibition: 77.8% (active)
[2]
  activation (fluorescence interference): 10.6% (inactive)
[9]
  IC50: > 100 µM (inactive)

## O=C(CCNS(=O)(=O)c1ccccc1)NCCSc1ccc(Br)cc1
[1]
  inhibition: 40% (active)
[2]
  activation (fluorescence interference): 5.12% (inactive)
[9]
  IC50: > 100 µM (inactive)

## CCCC[C@@H]1CN=C(N)N1CCc1cc(C(F)(F)F)cc(C(F)(F)F)c1
[1]
  inhibition: 11.5% (inactive)
[2]
  activation (fluorescence interference): 3.05% (inactive)

## C[C@@H](CN1CCC[C@H]1CN1C(N)=NC[C@@H]1Cc1ccccc1)N1C[C@@H](Cc2ccccc2)N(CCCC2CCCC2)C1=N
[1]
  inhibition: 11.8% (inactive)
[2]
  activation (fluorescence interference): 7.13% (inactive)

## Cc1c(-c2nn(C)c(=O)c3ccccc23)oc2ccc(F)cc2c1=O
[1]
  inhibition: 77.4% (active)
[2]
  activation (fluorescence interference): 2.5% (inactive)

## O=c1cc(N2CCCCC2)c(-c2ccccc2)nn1Cc1cccc(F)c1
[1]
  inhibition: 18.3% (inactive)
[2]
  activation (fluorescence interference): 9.4% (inactive)

## C#CCOCCOCCOCCNc1nc(N2CCN(C(=O)CCCCCCCCCCNC(=O)Cn3cc(CCCCCN)nn3)CC2)nc(N2CCN(C(=O)CCCCCCCCCCNC(=O)[C@H](CO)n3cc(CCCSC)nn3)CC2)n1
[1]
  inhibition: 60.8% (active)
[2]
  activation (fluorescence interference): 4.21% (inactive)
[9]
  IC50: > 100 µM (inactive)

## CCCCCCc1cc2cc(-c3nnc(-c4ccccc4)o3)c(=O)oc2cc1O
[1]
  inhibition: 76% (active)
[2]
  activation (fluorescence interference): 7.27% (inactive)
[9]
  IC50: > 100 µM (inactive)

## Nc1ccc2nn(-c3ccc(Cl)cc3)nc2c1
[1]
  inhibition: 35.8% (inactive)
[2]
  activation (fluorescence interference): 0.47% (inactive)

## COc1cccc(-c2sc3ccc(OC)cc3c2-c2ccc(OCCN3CCCCC3)cc2)c1
[1]
  inhibition: 4.75% (inactive)
[2]
  activation (fluorescence interference): 11.8% (inactive)
[8]
  inhibition: 32.7% (active)

## COc1ccc(S(=O)(=O)/N=C2\C=C(NS(=O)(=O)c3ccccc3)C(=O)c3ccccc32)cc1
[1]
  inhibition: 52.3% (active)
[2]
  activation (fluorescence interference): -7.09% (inactive)
[9]
  IC50: > 100 µM (inactive)

## CC(C)c1ccccc1OCC(O)CN(CC(O)COc1cccc2ccccc12)C(C)C (stereo not drawn)
[1]
  inhibition: 16.9% (inactive)
[2]
  activation (fluorescence interference): 14.2% (inactive)

## COc1ccccc1C1C(C#N)=C(N)Oc2c1c(-c1ccccc1)nn2-c1ccccc1 (stereo not drawn)
[1]
  inhibition: 19.9% (inactive)
[2]
  activation (fluorescence interference): 5.51% (inactive)

## Cc1[nH]n(-c2ccccc2)c(=O)c1/C=N/NC(=O)c1ccoc1C
[1]
  inhibition: 62% (active)
[2]
  activation (fluorescence interference): -3.23% (inactive)
[9]
  IC50: > 100 µM (inactive)

## COc1ccc(C(CNC(=O)c2ccc(S(=O)(=O)Nc3ccccc3F)cc2)N(C)C)cc1 (stereo not drawn)
[1]
  inhibition: 43.8% (active)
[2]
  activation (fluorescence interference): -0.45% (inactive)
[9]
  IC50: > 100 µM (inactive)

Reference: PubChem BioAssay
